In the library only some 2% were active in any assay of this set; here they are far more common.
Neddylation inh – inhibitors of cullin neddylation, primary screen, biochemical, TR-FRET, uHTS, NAE and Ubc12; NEDD8-conjugating enzyme Ubc12 (Homo sapiens) + NEDD8-activating enzyme E1 regulatory …; inhibition, % at 25 µM; hit rate 0.58% among 360,000; AID 651699, 2012; in the data active = inhibition above about 36%
APOBEC3G inh – APOBEC3G DNA deaminase inhibitors, primary screen, biochemical, fluorescence, single-stranded DNA substrate, uHTS; DNA dC->dU-editing enzyme APOBEC-3G (Homo sapiens), Q9HC16; recombinant A3G, ssDNA deamination FAM/TAMRA fluorescence; inhibition, % at 20 µM; hit rate 0.28% among 330,000;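 active = inhibition of at least 40% at 20 µM, with no more than 30% in the related APOBEC3A deaminase screen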;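 also: plate controls were DMSO wells with A3G for no effect and wells lacking A3G enzyme for full effect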
PfG6PD inh – PfG6PD enzyme inhibitors, primary screen, biochemical, fluorescence intensity, uHTS | glucose-6-phosphate dehydrogenase-6-phosphogluconolactonase (Plasmodium falciparum 3D7) | PfGluPho enzyme, NADPH resazurin-diaphorase fluorescence | inhibition, % at 20 µM | hit rate 0.78% among 350,000;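 active = inhibition reaching at least a set limit at 20 µM in the primary screen, cut at about 59% in these data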;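 also: 0% = DMSO wells with substrate and 100% = DMSO wells lacking glucose-6-phosphate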
GC-A act – GC-A stimulated cGMP production enhancers – HEK293 GC-A cells, cGMP TR-FRET, EC30 ANP, primary screen. Atrial natriuretic peptide receptor 1 (Homo sapiens), P16066. 0% at EC30 ANP, 100% saturating ANP. activation, % at 10 µM. hit rate 0.14% among 370,000; in the data active = activation above about 40%
NPR2 activator – human GC-B receptor activators, primary screen, HEK293 GC-B cells, cGMP TR-FRET, EC30 CNP; hit rate 0.11% among 370,000; AID 1920062, 2024; activation, % at 10 µM; Atrial natriuretic peptide receptor 2 (Homo sapiens), P20594; 0% at EC30 CNP, 100% saturating CNP;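 active = activation at 10 µM reaching about 35% in either raw or pattern-adjusted values, limit read from the data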
Target sequence (P20594 whole entry, looked up): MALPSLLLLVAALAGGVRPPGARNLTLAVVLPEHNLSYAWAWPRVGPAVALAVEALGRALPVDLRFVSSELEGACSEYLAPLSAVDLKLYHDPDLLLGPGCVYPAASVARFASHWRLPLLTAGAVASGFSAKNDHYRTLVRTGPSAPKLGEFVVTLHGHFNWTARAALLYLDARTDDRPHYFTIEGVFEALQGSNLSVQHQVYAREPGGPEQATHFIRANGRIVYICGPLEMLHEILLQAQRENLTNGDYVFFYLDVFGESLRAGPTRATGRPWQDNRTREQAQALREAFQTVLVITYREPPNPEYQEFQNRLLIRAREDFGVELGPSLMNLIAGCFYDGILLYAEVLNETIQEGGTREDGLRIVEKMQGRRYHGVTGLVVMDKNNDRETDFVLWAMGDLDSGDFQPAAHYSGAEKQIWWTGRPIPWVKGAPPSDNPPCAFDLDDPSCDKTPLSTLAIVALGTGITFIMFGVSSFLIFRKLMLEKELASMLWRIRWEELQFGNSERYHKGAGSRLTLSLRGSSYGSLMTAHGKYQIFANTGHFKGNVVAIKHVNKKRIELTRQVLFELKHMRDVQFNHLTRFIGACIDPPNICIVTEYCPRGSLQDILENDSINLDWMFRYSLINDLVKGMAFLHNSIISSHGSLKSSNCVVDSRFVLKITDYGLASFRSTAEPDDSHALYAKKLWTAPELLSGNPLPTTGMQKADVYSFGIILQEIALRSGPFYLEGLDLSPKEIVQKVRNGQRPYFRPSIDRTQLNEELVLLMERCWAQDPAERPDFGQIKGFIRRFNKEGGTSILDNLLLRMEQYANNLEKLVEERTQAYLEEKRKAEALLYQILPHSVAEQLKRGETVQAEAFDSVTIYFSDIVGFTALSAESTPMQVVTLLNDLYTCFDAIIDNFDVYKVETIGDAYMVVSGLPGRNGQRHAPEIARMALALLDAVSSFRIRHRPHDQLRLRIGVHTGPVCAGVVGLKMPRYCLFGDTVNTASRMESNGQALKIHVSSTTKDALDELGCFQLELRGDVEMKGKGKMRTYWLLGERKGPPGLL
A3A deaminase – APOBEC3A ssDNA deaminase inhibitors, primary screen, selectivity assay for APOBEC3G inhibitor project, biochemical, FAM/TAMRA oligo cleavage fluorescence; hit rate 0.41% among 330,000; recombinant A3A, FAM/TAMRA ssDNA deamination fluorescence; inhibition, % at 20 µM;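 active = at least 40% inhibition at 20 µM here, with at most 30% in a related deaminase screen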;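 also: plate controls were A3A with DMSO for no effect and wells lacking A3A enzyme for full effect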
PfGluPho conf – PfG6PD inhibitors, hit retest, confirmation, biochemical, fluorescence intensity, single concentration. AID 504753, 2011. recombinant PfGluPho, NADPH-diaphorase-resazurin fluorescence. hit rate 34% among 2,400. shares compounds with PfG6PD inh. inhibition, % at 20 µM;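 active = inhibition of at least 50% at 20 µM in any single replicate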;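 also: 0% = DMSO with substrate and 100% = DMSO lacking glucose-6-phosphate substrate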
Diaphorase 10uM – diaphorase inhibitors and chemical oxidizers, confirmation, counter-screen for P. falciparum G6PD inhibitor project, biochemical, fluorescence intensity, 10 µM NADPH | inhibition, % at 20 µM | diaphorase-coupled resazurin reduction, NADPH 10 uM | shares compounds with PfG6PD inh | hit rate 39% among 820;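 active = average inhibition reaching 50% or more with the compound at 20 µM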;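 also: resorufin red fluorescence formed as diaphorase reduces resazurin using NADPH; 0% = DMSO with enzyme and 100% = DMSO without enzyme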
Diaph ctr 30uM – diaphorase inhibitors and chemical oxidizers, confirmation, counter-screen for P. falciparum G6PD inhibitor project, biochemical, fluorescence intensity, 30 µM NADPH. shares compounds with PfG6PD inh. Diaphorase/resazurin coupled assay, resorufin fluorescence. inhibition, % at 20 µM. hit rate 29% among 820. AID 504863, 2011;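 active = inhibition averaging 50% or more, tested at 20 µM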;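 also: 0% = DMSO with enzyme and 100% = DMSO wells lacking diaphorase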
Neddyl inh conf – blockade of NEDD8 conjugation to cullin – biochemical, TR-FRET, single concentration, confirmation; shares compounds with Neddylation inh; TR-FRET cullin neddylation biochemical assay; calls only at 25 µM; hit rate 13% among 1,800; AID 652217, 2013; in the data active = inhibition above about 40%;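 also: neddylation substrate is the cullin 1 ring ligase complex with SKP2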
Active calls of the source: *; i = inactive; / = not tested or not shown.

SMILES | Neddylation inh | APOBEC3G inh | PfG6PD inh | GC-A act | NPR2 activator | A3A deaminase | PfGluPho conf | others
Cc1nc(COC(=O)c2cc(O)c3ccccc3c2O)cs1 | 25.8 | / | 91.8* | 0.5 | -2.6 | / | 54.9* | Diaphorase 10uM=-11.1;Diaph ctr 30uM=-2.6
CC(C)Sc1nnc(NC(=O)c2ccc3c(c2)OCO3)s1 | -2.9 | -6.5 | 99.9* | 0.6 | -2.5 | -1.6 | 65.6* | Diaphorase 10uM=58.9*;Diaph ctr 30uM=46.0
O=C(OC12CCCN(C1)/C(=C/c1cccc(Cl)c1)C2)c1ccco1 (stereo unspecified) | / | / | / | 5.9 | -1.1 | / | /
COc1ccc(/C=c2\s/c(=C(/C#N)C(=O)NCc3ccco3)n(-c3ccccc3)c2=O)cc1 | 47.2* | -5.0 | 4.9 | -0.9 | -3.0 | 0.9 | / | Neddyl inh conf=i
COCCn1nnnc1C(c1cc2cc(OC)c(OC)cc2[nH]c1=O)N1CCN(c2ccc(O)cc2)CC1 (stereo unspecified) | 42.2* | 37.6 | 65.4* | 3.4 | 6.7 | -1.0 | 55.6* | Diaphorase 10uM=6.7;Diaph ctr 30uM=-2.6;Neddyl inh conf=i
O=Cc1cnc(N2CCCCC2)s1 | -18.6 | 9.4 | -11.9 | 3.0 | -1.4 | 5.4 | /
CC(C1=CCCCC1)c1cnn(C)c1 (stereo unspecified) | / | / | / | 1.7 | 8.2 | / | /
COC(=O)C1C(O)=C(C=NCc2ccccc2)C(=O)CC1(C)C (stereo unspecified) | -3.3 | -4.4 | 3.3 | -2.4 | -4.3 | -1.1 | /
CCCC(=O)OCCNc1cc(SCc2ccco2)c2nonc2c1[N+](=O)[O-] | -12.9 | 33.9 | 45.7 | 4.6 | -1.7 | 50.6 | /
C[C@@H]1COc2cc(Br)ccc2S(=O)(=O)N1Cc1cn(CCC2OCCO2)nn1 | / | / | / | -0.1 | -1.9 | / | /
COc1ccc(NC(=S)N/N=C2\CC(C)(C)Oc3ccc(O)cc32)cc1 | 40.8* | -2.2 | 38.0 | -1.5 | -8.8 | -0.7 | / | Neddyl inh conf=i
COc1ccc(CC(=O)Nc2ccc(C)cc2S(=O)(=O)N2CCOCC2)cc1OC | / | / | / | -2.0 | 2.0 | / | /
Nc1ccc(C(=O)OCC(=O)N2c3ccccc3Sc3ccccc32)cc1[N+](=O)[O-] | -10.1 | / | -3.2 | -0.4 | -6.5 | / | /
COC(=O)c1[nH]c2ccc(F)cc2c1NS(=O)(=O)c1ccc(F)c(C)c1 | 10.4 | -1.4 | 20.2 | -6.7 | 0.1 | 4.6 | /
CCSc1nnc(NC(=O)c2ccc3c(c2)OCO3)s1 | 12.9 | -4.7 | 85.3* | 1.5 | -3.5 | 1.0 | 73.9* | Diaphorase 10uM=68.4*;Diaph ctr 30uM=67.8*
CC[C@@H](CCCCCCCn1ccc2ccccc21)CCC(=O)N(c1ccccc1)c1ccccc1 | / | / | / | -0.6 | 1.2 | / | /
COc1ccc(C(=O)NCC2CCN(C(=O)C(=O)c3cc4ccccc4o3)CC2)cc1 | / | / | / | -1.0 | -3.3 | / | /
COc1ccc2c(c1)-c1ccccc1S(=O)(=O)N2C | 4.4 | -4.4 | 59.5* | -2.8 | 3.8 | -1.8 | 29.9
O=C(CCN1C(=O)S/C(=C\c2ccccc2)C1=O)Nc1ccc(O)cc1C(=O)O | 13.2 | -8.3 | -18.4 | 3.3 | 1.1 | -3.0 | /
O=C(CN1CCN(c2ccc(O)cc2)CC1)Nc1ccccc1C(=O)NCCc1ccccc1 | -12.4 | 15.7 | 70.3* | 1.8 | 8.1 | -5.1 | 34.4
O=[N+]([O-])c1ccccc1/C=N/Nc1nc(N2CCCC2)nc(N2CCCC2)n1 | -8.5 | 10.1 | -3.6 | 3.6 | 0.0 | 5.0 | /
COc1ccc(NC(=O)c2ccc(-c3ccccc3Cl)o2)cc1 | -38.3 | -1.2 | 64.6* | -2.5 | 0.9 | -0.2 | 12.7
O=C1C=CC2=C3c4cc(O)c(O)cc4CC3(O)COC2=C1O (stereo unspecified) | -13.4 | / | 81.3* | -12.5 | -4.1 | / | 68.5* | Diaphorase 10uM=16.3;Diaph ctr 30uM=22.3
COC(=O)c1ccccc1NS(=O)(=O)c1c(C)noc1C | 4.8 | -7.7 | 49.0 | 3.2 | -0.1 | -2.8 | /
CCOc1ccccc1-n1c(=S)sc2c(=O)n(-c3ccc(C)cc3)c(=S)[nH]c21 | -9.2 | -9.1 | 98.1* | 2.2 | 5.0 | -9.4 | 77.8* | Diaphorase 10uM=56.5*;Diaph ctr 30uM=51.4*
SMILES | Neddylation inh | APOBEC3G inh | PfG6PD inh | GC-A act | NPR2 activator | A3A deaminase | PfGluPho conf | others
COc1cccc(N2CCN(CC(=O)Nc3ccccc3C(=O)NCCc3ccccc3)CC2)c1 | 7.3 | -3.7 | 25.0 | -1.5 | 0.9 | 21.9 | /
Nc1cc(S(=O)(=O)N2CCOCC2)ccc1N1CCCCC1 | -6.5 | 38.9 | 69.0* | 9.1 | 1.1 | -2.0 | 36.3
CC(=O)/C(N=Nc1cc2c(c([N+](=O)[O-])c1C)C(C)(C)CC2(C)C)=C(\C)O | -15.1 | -1.3 | 12.1 | 0.8 | -1.6 | -1.6 | /
COc1c(Cl)cccc1-c1cn2ccc(C)cc2n1 | 43.5* | -6.3 | 83.4* | 1.8 | -4.0 | -2.9 | 28.7 | Neddyl inh conf=i
CC(=O)c1ccc(Nc2ccc(-c3ccccc3F)nn2)cc1 | 15.1 | -8.1 | 78.9* | 0.1 | 0.1 | 0.4 | 35.7
COc1cccc(CNc2ccc3[nH]c(=O)[nH]c3c2)c1OCc1ccc(F)cc1 | 43.4* | -3.8 | 112.3* | -9.7 | -4.5 | -8.4 | 50.5* | Diaphorase 10uM=-9.1;Diaph ctr 30uM=-1.0;Neddyl inh conf=i
COC(=O)/C=c1/s/c(=C(\C#N)C(=O)NCc2ccco2)n(-c2ccccc2)c1=O | -6.4 | 0.8 | 28.1 | 4.2 | 0.6 | 2.8 | /
Oc1ccc(C=NNc2ccccn2)c(O)c1 | 2.8 | / | 60.6* | -9.9 | -7.5 | / | 45.0
CCN(C(=O)COC(=O)c1ccccc1NCc1ccco1)c1c(N)n(Cc2ccccc2)c(=O)[nH]c1=O | / | / | 15.6 | -1.0 | -1.5 | / | /
CC(C)c1nnc(NC(=O)c2sc3ccccc3c2Cl)s1 | -94.0 | -3.5 | 63.8* | 2.1 | -1.3 | -2.5 | 62.5* | Diaphorase 10uM=39.4;Diaph ctr 30uM=35.7
COC(=O)c1sc(NC(=S)NNC(=O)c2c(Br)c(C)nn2C)c(C(=O)OC)c1C | -190.0 | -6.8 | 61.3* | 12.9 | 8.2 | -4.7 | 38.2

Source: PubChem BioAssay (Sanford-Burnham Center for Chemical Genomics)
